Values joined by “and” are separate entries in the source; they are usually repeats but may differ in a detail not shown here. Identical values can stand only once. Results filed as inconclusive are left out. More than one record can exist for a structure, and the calls need not agree. Active and inactive are the calls of the source. Unless noted, calls come from the whole dose curve; as a rule, active = well fitted curve in the direction sought with a large enough effect in the repeat runs; inconclusive = weak or mixed curves; inactive = no such curve, though single readings can be large; an effect the other way counts as inactive or inconclusive.
Legend:
[1] = biological target: Luciferin 4-monooxygenase (Photinus pyralis) (UniProt P08659); test: qHTS assay to identify small molecule inhibitors of firefly luciferase (AID 1224835); note: nearly all actives have a fitted effect of over 25% in size; note: potency is the fitted concentration of half-maximal effect; details: purified P. pyralis luciferase, luminescence inhibition; series mostly up to 115 µM
Chain of Luciferin 4-monooxygenase (Photinus pyralis) (P08659 whole entry, looked up): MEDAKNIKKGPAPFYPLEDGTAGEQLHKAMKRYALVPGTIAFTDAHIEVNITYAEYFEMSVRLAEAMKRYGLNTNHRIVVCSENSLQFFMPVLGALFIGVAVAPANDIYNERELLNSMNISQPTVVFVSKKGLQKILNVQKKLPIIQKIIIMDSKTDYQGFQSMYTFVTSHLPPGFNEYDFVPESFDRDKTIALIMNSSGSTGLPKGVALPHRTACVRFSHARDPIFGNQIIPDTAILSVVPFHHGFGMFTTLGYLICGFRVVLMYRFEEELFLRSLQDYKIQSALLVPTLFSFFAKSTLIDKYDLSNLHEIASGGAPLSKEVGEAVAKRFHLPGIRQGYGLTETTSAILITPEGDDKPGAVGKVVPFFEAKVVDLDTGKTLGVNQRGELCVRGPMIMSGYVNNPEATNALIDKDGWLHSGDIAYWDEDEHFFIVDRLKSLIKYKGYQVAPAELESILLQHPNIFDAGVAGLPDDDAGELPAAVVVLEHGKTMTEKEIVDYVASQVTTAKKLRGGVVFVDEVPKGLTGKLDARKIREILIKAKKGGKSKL
Summary of the method: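 Quantitative HTS format; KM concentrations of both substrates. Purified P. pyralis FLuc activity quantified from luminescence images.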

[2] = qHTS assay to identify small molecule agonists of the constitutive androstane receptor (CAR) signaling pathway - cell viability counter screen (AID 1224836); details: HepG2-CYP2B6-hCAR viability, CellTiter-Fluor, 23 h, PK11195 added to every well; series mostly up to 92.4 µM; note: nearly all actives have a fitted effect of over 45% in size
Summary of the method: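 HepG2 cells stably carrying hCAR and a CYP2B6-2.2kb reporter were plated 4 h, then given compounds at 15 concentrations plus PK11195 (final 0.75 uM). After 23 h at 37 C, viability was read by CellTiter-Fluor fluorescence.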

[3] = qHTS assay to identify small molecule antagonists of the constitutive androstane receptor (CAR) signaling pathway - cell viability counter screen (AID 1224837); details: HepG2-CYP2B6-hCAR viability, CellTiter-Fluor, 23 h, co-treated with 50 nM CITCO; series mostly up to 92.4 µM; note: nearly all actives have a fitted effect of over 45% in size
Summary of the method: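 Fluorescence from CellTiter-Fluor served as the viability signal. Human hepatoma HepG2 cells stably bearing hCAR and CYP2B6-2.2kb received compound plus CITCO (50 nM final) for 23 hr.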

[4] = biological target: Nuclear receptor subfamily 1 group I member 3 (Homo sapiens) (UniProt Q14994); test: qHTS assay to identify small molecule antagonists of the constitutive androstane receptor (CAR) signaling pathway (AID 1224838); details: HepG2-CYP2B6-hCAR luciferase, CITCO-stimulated, 24 h; series mostly up to 92.4 µM; note: nearly all actives have a fitted effect of over 40% in size; note: potency is the fitted concentration of half-maximal effect
Chain of Nuclear receptor subfamily 1 group I member 3 (Homo sapiens) (Q14994 whole entry, looked up): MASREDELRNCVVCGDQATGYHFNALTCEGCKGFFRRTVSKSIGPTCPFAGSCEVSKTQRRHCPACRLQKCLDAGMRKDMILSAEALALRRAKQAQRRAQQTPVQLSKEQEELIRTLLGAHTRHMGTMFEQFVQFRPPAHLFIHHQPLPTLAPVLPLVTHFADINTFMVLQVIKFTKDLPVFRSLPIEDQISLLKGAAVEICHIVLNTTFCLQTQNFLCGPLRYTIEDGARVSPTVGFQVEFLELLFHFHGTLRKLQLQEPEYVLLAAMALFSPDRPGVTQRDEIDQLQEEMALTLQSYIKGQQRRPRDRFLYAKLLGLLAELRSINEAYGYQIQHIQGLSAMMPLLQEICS
Summary of the method: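 Quantitative HTS in double-stable HepG2-CYP2B6-hCAR cells. After 4 h plating, cells get compound (15 concentrations) and CITCO at 50 nM final, incubate 24 h at 37 C, then ONE-Glo luminescence is read.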

[5] = biological target: Nuclear receptor subfamily 1 group I member 3 (Homo sapiens) (UniProt Q14994); test: qHTS assay to identify small molecule agonists of the constitutive androstane receptor (CAR) signaling pathway (AID 1224839); details: HepG2 hCAR CYP2B6-luciferase, agonist mode, 24 h; series mostly up to 92.4 µM; note: nearly all actives have a fitted effect of over 15% in size; note: potency is the fitted concentration of half-maximal effect;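 for activation: HepG2 cells stably carrying human CAR and a CYP2B6 luciferase reporter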
Summary of the method: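 HepG2 cells stably expressing hCAR and a CYP2B6-2.2kb luciferase reporter were treated with compounds at 15 concentrations plus 0.75 uM PK11195 (final) for 24 h at 37 C; luminescence was read after ONE-Glo addition.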

[6] = qHTS assay to identify small molecule antagonists of the estrogen related receptor signaling pathway with the pleiotropic PPARgamma coactivator (PGC) from Tox21 10K library - cell viability counter screen (AID 1224840; active = well fitted cell-killing curve with a large enough effect in the repeat runs, not every such curve was filed as active; note: nearly all actives have a fitted effect of over 40% in size; note: potency is the fitted concentration of half-maximal effect); details: PGC/ERR reporter cells viability, CellTiter-Fluor, 17.5 h; series mostly up to 92.4 µM
Summary of the method: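 Compounds in DMSO, alongside positive and negative controls, were pinned onto PGC/ERR cells (2,000 per well). Exposure lasted 17.5 hours at 37 C, followed by a 30-minute CellTiter-Fluor incubation and fluorescence reading.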

[7] = biological target: Thyrotropin receptor (Homo sapiens) (UniProt P16473); test: qHTS assay to identify small molecule agonists of the thyroid stimulating hormone receptor (TSHR) signaling pathway (AID 1224843; calls by dose curve; note: nearly all actives have a fitted effect of over 45% in size; note: potency is the fitted concentration of half-maximal effect); details: TSHR-HEK293 cells, cAMP HTRF, agonist mode, 30 min; series mostly up to 92.4 µM
Chain of Thyrotropin receptor (Homo sapiens) (P16473 whole entry, looked up): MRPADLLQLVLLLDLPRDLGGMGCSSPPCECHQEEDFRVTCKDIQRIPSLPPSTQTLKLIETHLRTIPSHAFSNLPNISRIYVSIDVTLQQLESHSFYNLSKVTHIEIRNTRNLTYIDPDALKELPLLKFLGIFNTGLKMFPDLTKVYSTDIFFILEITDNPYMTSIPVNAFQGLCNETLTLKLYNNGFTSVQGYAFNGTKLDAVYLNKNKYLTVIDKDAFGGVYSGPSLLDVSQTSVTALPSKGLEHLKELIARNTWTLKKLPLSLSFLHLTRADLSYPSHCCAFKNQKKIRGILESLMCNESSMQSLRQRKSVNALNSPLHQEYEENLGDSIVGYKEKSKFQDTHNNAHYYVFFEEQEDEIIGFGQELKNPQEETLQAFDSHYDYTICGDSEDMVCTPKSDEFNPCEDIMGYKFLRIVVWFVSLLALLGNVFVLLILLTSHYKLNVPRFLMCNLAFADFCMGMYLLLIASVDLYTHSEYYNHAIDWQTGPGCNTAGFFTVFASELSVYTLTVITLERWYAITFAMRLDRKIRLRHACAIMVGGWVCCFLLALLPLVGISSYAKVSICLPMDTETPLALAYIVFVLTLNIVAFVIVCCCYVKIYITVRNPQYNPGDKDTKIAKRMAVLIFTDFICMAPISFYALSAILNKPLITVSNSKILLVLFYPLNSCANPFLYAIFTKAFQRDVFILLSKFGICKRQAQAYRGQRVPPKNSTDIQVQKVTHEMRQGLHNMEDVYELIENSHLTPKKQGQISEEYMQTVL
Summary of the method: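 Cell line HEK293 with TSHR; density 800/well. Exposure 30 min RT. Readout HTRF cAMP (cAMP-d2/anti-cAMP-cryptate), 1 h RT before reading.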

[8] = qHTS assay to identify small molecule antagonists of the estrogen related receptor (ERR) signaling pathway from Tox21 library - cell viability counter screen (AID 1224834); details: ERR reporter cells viability, CellTiter-Fluor, 17.5 h; series mostly up to 92.4 µM; note: nearly all actives have a fitted effect of over 30% in size; note: potency is the fitted concentration of half-maximal effect
Summary of the method: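 Viability readout (CellTiter-Fluor fluorescence, 30 min at 37 C) multiplexed with the ERR assay; cells treated 17.5 h at 37 C with compounds delivered in DMSO.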

[9] = qHTS assay to identify small molecule agonists of the estrogen related receptor signaling pathway with the pleiotropic PPARgamma coactivator (PGC) from Tox21 10K library (AID 1224842); details: PGC/ERR reporter cell line, luciferase ONE-Glo, 18 h; series mostly up to 92.4 µM; note: nearly all actives have a fitted effect of over 15% in size; note: potency is the fitted concentration of half-maximal effect
Summary of the method: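 PGC/ERR reporter cells (NTP line) were seeded 2,000 per well, rested 6 h at 37 C/5% CO2, then pin-dosed with compounds in DMSO for 18 h at 37 C; luciferase read by One-Glo luminescence after 30 min at room temperature.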

[10] = qHTS assay to identify small molecule antagonists of the estrogen related receptor signaling pathway with the pleiotropic PPARgamma coactivator (PGC) from Tox21 10K library (AID 1224841; call rule not given here; note: actives are mostly falling curves and most rising ones were filed inactive; nearly all actives have a fitted effect of over 50% in size; note: potency is the fitted concentration of half-maximal effect); details: PGC/ERR reporter cell line, ONE-Glo luciferase, 18 h; series mostly up to 92.4 µM
Summary of the method: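 Compound exposure ran 18 hours at 37 C in PGC/ERR cells (2,000/well) that had first rested 6 hours in a 37 C/5% CO2 incubator. Luciferase activity was then detected with One-Glo after a 30-minute room-temperature step.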
% is set by controls: 0 for no effect and ±100 for the full control effect.

BrCc1ccc(Br)cc1
inactive: Potency [1] | Potency [2] | Potency [3] | Potency [4] | Potency [5] | Potency [6] | Potency [7]

COC(=O)[C@@H](N)CCCN/C(N)=N/[N+](=O)[O-]
inactive: Potency [8] | Potency [1] | Potency [2] | Potency [3] | Potency [6] | Potency [7]

CON(C)C(=O)Nc1ccc(Br)cc1
inactive: Potency [1] | Potency [2] | Potency [3] | Potency [4] | Potency [6]

C[C@H]1CCCC(=O)CCC/C=C/c2cc(O)cc(O)c2C(=O)O1
inactive: Potency [1] | Potency [5]
active: Potency [8] 26.3 µM and 17.8 µM | Potency [4] 20.9 µM | Potency [6] 23.4 µM

C[C@H](CN1CCOCC1)C(C(=O)N1CCCC1)(c1ccccc1)c1ccccc1
inactive: Potency [8] | Potency [1] | Potency [2] | Potency [6] | Potency [9]

CC(=NC#N)N(C)Cc1ccc(Cl)nc1
inactive: Potency [8] | Potency [1] | Potency [2] | Potency [3] | Potency [6] | Potency [7]

ClC1=C(Cl)C2(Cl)C(CBr)CC1(Cl)C2(Cl)Cl (stereo not given)
inactive: Potency [8] | Potency [1] | Potency [2] | Potency [3] | Potency [6]
active: Potency [7] 4.33 µM and 10.6 µM

O=[N+]([O-])c1cccc(CCl)c1
inactive: Potency [8] | Potency [2] | Potency [3] | Potency [4] | Potency [6] | Potency [7]

NC1(c2ccccc2)CCCCC1
inactive: Potency [1] | Potency [5] | Potency [6] | Potency [7]

NC(=O)OCCCc1ccccc1
inactive: Potency [8] | Potency [1] | Potency [2] | Potency [3] | Potency [6] | Potency [7]

O=C(Cl)/C=C/C(=O)Cl
inactive: Potency [8] | Potency [2] | Potency [3] | Potency [6] | Potency [9]

CCCCOC(C)=O
inactive: Potency [8] | Potency [1] | Potency [2] | Potency [3] | Potency [6] | Potency [7]

NCC1(CC(=O)O)CCCCC1
inactive: Potency [8] | Potency [2] | Potency [3] | Potency [6] | Potency [7]

CC(Cc1ccccc1)NCCn1cnc2c1c(=O)n(C)c(=O)n2C (stereo not given)
inactive: Potency [1] | Potency [2] | Potency [3] | Potency [6] | Potency [10] | Potency [9]

CCCOC(=O)Cc1ccc(OCC(=O)N(CC)CC)c(OC)c1
inactive: Potency [8] | Potency [1] | Potency [2] | Potency [3] | Potency [6] | Potency [7]

Cc1ccc(-c2nc3ccc(C)cn3c2CC(=O)N(C)C)cc1
inactive: Potency [8] | Potency [2] | Potency [3] | Potency [6] | Potency [10] | Potency [7]
active: Potency [9] 10.6 µM

CCCC(C)C1(CC)C(=O)N=C(S)NC1=O (stereo not given)
inactive: Potency [8] | Potency [2] | Potency [3] | Potency [4] | Potency [5] | Potency [6]

CCOC(=O)c1ncn2c1CN(C)C(=O)c1c(I)cccc1-2
inactive: Potency [8] | Potency [1] | Potency [2] | Potency [3] | Potency [6] | Potency [7]

Cc1ccc2cc(C)ccc2c1
inactive: Potency [8] | Potency [2] | Potency [3] | Potency [5] | Potency [6] | Potency [10] | Potency [9]

O=C1CCCCC1Cl (stereo not given)
inactive: Potency [8] | Potency [1] | Potency [2] | Potency [3] | Potency [6] | Potency [7]

CC(C)[C@]12CC(=O)[C@H](C)[C@H]1C2
inactive: Potency [8] | Potency [1] | Potency [2] | Potency [3] | Potency [6] | Potency [7]

S=C=S
inactive: Potency [8] | Potency [2] | Potency [3] | Potency [4] | Potency [5] | Potency [6] | Potency [10] | Potency [9] | Potency [7]

CN1COCN(Cc2cnc(Cl)s2)/C1=N\[N+](=O)[O-]
inactive: Potency [8] | Potency [1] | Potency [2] | Potency [3] | Potency [6] | Potency [7]

O=P(O)(O)CN(CP(=O)(O)O)CP(=O)(O)O
inactive: Potency [8] | Potency [1] | Potency [2] | Potency [3] | Potency [6] | Potency [7]

Clc1nc(Cl)nc(Nc2ccccc2Cl)n1
inactive: Potency [8] | Potency [2] | Potency [3] | Potency [4] | Potency [5] | Potency [6] | Potency [10] | Potency [9] | Potency [7]

CC(C)(O)C(Cl)(Cl)Cl
inactive: Potency [8] | Potency [1] | Potency [2] | Potency [3] | Potency [6] | Potency [7]

O=C1C2CC=CCC2C(=O)N1SC(Cl)(Cl)Cl (stereo not given)
inactive and 21.3 µM (active): Potency [7]
active: Potency [1] 25.1 µM and 31.2 µM | Potency [10] 7.66 µM and 47.8 µM
inactive and 30.1 µM (active): Potency [6]
inactive: Potency [5] | Potency [9]
inactive and 13.5 µM (active): Potency [4]
inactive and 53.6 µM (active): Potency [8]

N[C@@H]1C[C@H]1c1ccccc1
inactive: Potency [8] | Potency [1] | Potency [2] | Potency [3] | Potency [6] | Potency [7]

CC(C)(N)Cc1ccc(Cl)cc1
inactive: Potency [1] | Potency [2] | Potency [3] | Potency [4] | Potency [5] | Potency [6] | Potency [7]

Clc1cc2c(cc1Cl)Oc1cc(Cl)c(Cl)cc1O2
inactive: viability change, negative = cytotoxic [8] -2.52% [at 0.349 µM] | activity change, negative = inhibition [1] -7.47% [at 0.435 µM] | viability change, negative = cytotoxic [2] -0.641% [at 0.349 µM] | activity change, negative = cytotoxicity [3] -2.86% [at 0.349 µM] | viability change, negative = cytotoxic [6] -1.69% [at 0.349 µM] | activation [7] 10.3% [at 0.349 µM]

O=C(O)C(F)(F)C(F)(F)C(F)(F)C(F)(F)C(F)(F)C(F)(F)F
inactive: Potency [8] | Potency [2] | Potency [3] | Potency [4] | Potency [5] | Potency [6]

Cn1c(N)nc2c3cccnc3ccc21
active: Potency [5] 32.7 µM
inactive: Potency [6]

CCC1(c2ccccc2)CCC(=O)NC1=O (stereo not given)
inactive: Potency [8] | Potency [1] | Potency [2] | Potency [3] | Potency [6] | Potency [7]

CC[C@H](O)C(C[C@H](C)N(C)C)(c1ccccc1)c1ccccc1
inactive: Potency [1] | Potency [2] | Potency [3] | Potency [4] | Potency [5] | Potency [6]
